# Source: PubChem BioAssay
# Mito fusion act = inhibitors of mitochondrial division or activators of mitochondrial fusion; S. cerevisiae fusion-defective mutant growth rescue, CellTiterGlo 48 h; Potency, µM (highest dose often 46.1 µM), for the others: at the highest dose growth rescue (activation), actives largely listed as activators; 320,000 tested, 0.23% active; AID 485298; further: % of control where 0% means no effect; nearly all actives have a fitted effect of over 45% in size
#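 Luminescent cell viability in 1536-well qHTS format served as the measure of rescued growth in ts fusion-mutant S. cerevisiae cultured on non-fermentable YPEG for 48 hours at 37C.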
# GLP-1R agonist = GLP-1 receptor (human) agonism; P43220; HEK293 GLP-1R CRE-luciferase, luminescence, 4-6 h; cells express a hypersensitive GLP-1R form; Potency, µM (top dose mostly 45.6 µM), for the others: top-dose activation, actives largely listed as activators; 380,000 tested, 0.007% active; AID 624172; further: % of control where 0% means no effect
# Target sequence (P43220 whole entry, looked up): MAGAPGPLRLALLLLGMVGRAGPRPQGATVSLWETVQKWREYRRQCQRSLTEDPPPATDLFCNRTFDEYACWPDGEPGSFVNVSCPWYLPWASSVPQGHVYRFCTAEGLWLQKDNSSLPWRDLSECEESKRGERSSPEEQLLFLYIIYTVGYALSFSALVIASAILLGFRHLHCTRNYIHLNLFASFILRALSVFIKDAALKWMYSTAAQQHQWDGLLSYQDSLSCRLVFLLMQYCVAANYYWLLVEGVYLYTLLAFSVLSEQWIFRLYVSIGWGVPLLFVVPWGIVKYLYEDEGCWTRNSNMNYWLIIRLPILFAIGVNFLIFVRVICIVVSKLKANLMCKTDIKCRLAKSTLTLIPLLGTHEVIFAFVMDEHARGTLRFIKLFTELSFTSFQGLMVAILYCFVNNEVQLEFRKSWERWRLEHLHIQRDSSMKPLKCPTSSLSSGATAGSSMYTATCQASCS
# GLP-1R inv ag = GLP-1 receptor (human) inverse agonism | P43220 | HEK293 GLP-1R CRE-luciferase, luminescence, 24 h; GLP-1R form is constitutively active | Potency, µM (titrated, usually from 38.3 µM), for the others: at the top dose activity change, negative = inhibition, most hits filed as inhibitors | 410,000 tested, 1.6% active; further: on the % scale 0 is the no-effect control and ±100 the full control effect; nearly all actives have a fitted effect of over 55% in size
#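 Assay principle: reduced luminescence from a cAMP-responsive reporter in HEK293 cells co-expressing a constitutively active GLP-1R. Conditions: 24 hr compound incubation, 37 deg C, 5% CO2.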
# HEK293 tox = cytotoxicity in counter-screen for GLP-1R inverse agonists. HEK293 cAMP-luciferase reporter cells, luminescence, 24 h. Potency, µM (top dose mostly 38.3 µM), for inactives: at the highest dose activity change, negative = inhibition, usual class: inhibitors. 410,000 tested, 0.13% active. AID 624418;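 further: loss of luciferase light is scored as toxicity; on the % scale 0 is the no-effect control and ±100 the full control effect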
#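 Here, cytotoxicity is scored as loss of luminescence. The MLSMR collection was tested on cells seeded in medium containing 10% Nu serum, with a 24 hr compound exposure preceded by 12 hours of culture.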
# BRCA1 expr up = increases BRCA1 expression | MCF7-BRCA1-FFLuc reporter, luminescence, 48 h; response scale: scaled: vehicle 0%, 10 µM genistein 100% | 380,000 tested, 1.1% active | Potency, µM (doses to about 46.1 µM), inactives show top-dose activation, most hits filed as activators; further: nearly all actives have a fitted effect of over 80% in size
#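 Luminescence from a BRCA1-driven firefly luciferase in MCF7 cells was the read-out, taken 15 min after substrate addition following 48 h compound exposure at 37 °C. Data were normalized to a 10 microM genistein control and DMSO vehicle.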
# Starred values were filed as active, the others as inactive; ? = inconclusive; . = no result shown; [ ] = another dose, or the depositor's remark. This is a sample that favours compounds with a hit; in the whole collection about 2.8% have one here. The call rests on the fitted dose curve; in most records, active means well fitted curve in the direction sought with a large enough effect; inconclusive means small, poorly fitted or top-dose-only effect, or another doubt; inactive means no such curve, though single readings can be large; an effect the other way counts as inactive or inconclusive. Potency means the concentration at half of the fitted maximal effect.
SMILES,Mito fusion act,GLP-1R agonist,GLP-1R inv ag,HEK293 tox,BRCA1 expr up
Cc1cc(C)c(O)c(CN(C)Cc2cc(Cl)cc(Cl)c2O)c1,.,11.4%,?,?,-81.3%
O=C(O)Cn1cnc2c(oc3ccccc32)c1=O,1.1%,4.8%,9.5%,-0.5%,0.0%
Nn1c(SCc2ccccc2)nc2c(cnn2-c2ccccc2)c1=O,-1.9%,4.6%,21.8%,-4.3%,3.16µM*
CCCn1c(/C=C/c2ccccc2)nc2ccccc21,-11.0%,1.6%,?,-2.9%,20.8%
CCOC(=O)C1CCN(C(=O)Nc2ccc(NC(=O)C3CCN(C(=O)OCC)CC3)cc2)CC1,2.8%,15.7%,25.2%,6.5%,1.5%
O=C(c1cc(-c2ccccc2Cl)on1)N1CCN(C(=O)c2ccco2)CC1,1.3%,1.1%,-19.6%,-4.7%,71.8%
Oc1ccc(/C=N/Nc2nc(-c3cccnc3)nc3ccccc23)c(O)c1,2.7%,-0.1%,?,?,75.8%
CCNC(=S)NNC(=O)c1cc(-c2cccc(OCC)c2)nc2ccccc12,-0.7%,5.2%,0.0%,-27.0%,?
COc1ccc(OC)c(NC(=S)NCCSc2ccc(C)cc2)c1,27.0%,-0.2%,?,-22.7%,-1.3%
CS(=O)(=O)N1CCc2cc(C(=O)Nc3cccc(F)c3)ccc21,.,.,-0.6%,-19.2%,11.2µM*
O=C(/C=C/c1ccc(OCCCF)cc1)N1CCN(Cc2ccccc2)CC1,-35.7%,25.8%,10µM*,-7.3%,-48.3%
Cc1cc(S(=O)(=O)Nc2ccc3ccccc3c2)c(C)s1,17.8µM*,-0.1%,?,-21.0%,-94.7%
COCCN1CN(S(=O)(=O)c2ccccc2)c2nc3ccccc3nc21,7.5%,4.6%,6.7%,0.8%,-44.3%
CN(C)c1ncccc1-c1nc2ccccc2s1,-5.9%,17.8%,7.3%[7.66 µM],6.9%[7.66 µM],36.5%
Oc1ccc(/C=C/c2cc(O)cc(O)c2)cc1,-30.9%,13.0%,?,-4.9%,12.6µM*
O=C(c1ccccc1F)N1CCC2CC1c1cc(-c3ccc4c(c3)OCO4)ccc12 (configuration not stated),.,15.9%,?,18.4%,0.0%
Cc1ccc(NC(=O)CN(C)C(=O)c2ccccc2Cc2ccccc2)cc1,1.5%,7.4%,10µM*,-8.7%,-9.3%
O=C(Nc1ccn(CCCN2CCN(Cc3cccc4ccccc34)CC2)c(=O)n1)OCc1ccccc1,.,1.7%,7.94µM*,-6.5%,0.0%
CC(=O)c1sc(NC(=O)CCS(=O)(=O)c2ccc(C)cc2)nc1C,0.6%,-9.2%,?,10µM*,-53.4%
CCCCCc1ccc(-c2ccc(C(=O)Oc3ccc(C(=O)OC)cc3)cc2)nc1,.,.,-1.4%,6.0%,.
CCOc1cccc(/C=C/c2ccc3cccc(O)c3n2)c1OC,1.6%,20.7%,?,11.1%,-6.7%
O=C(NCCc1ccccc1)c1ccc(-c2ccc(F)c(F)c2)c2ccoc12,.,4.1%,-2.6%,0.8%,31.8%
O=C(Cn1ncc(Cl)c(Cl)c1=O)N1CCN(Cc2ccccc2)CC1,-10.3%,-12.6%,?,?,-80.3%
COc1ccc(Cl)cc1NC(=O)Nc1ccc(C(=O)N2CCCC2)cc1,-0.4%,2.4%,?,-27.5%,?
Cc1ccc(NC(=O)CCc2c(C)nn(-c3ccc(N4CCCCC4)nn3)c2C)cc1,?,4.0%,?,-17.2%,3.98µM*
SMILES,Mito fusion act,GLP-1R agonist,GLP-1R inv ag,HEK293 tox,BRCA1 expr up
Cc1ccc(CCNC(=O)c2c(C)nn(-c3ccc(F)cc3)c2-n2cccc2)cc1,.,24.5%,6.31µM*,-23.2%,-50.9%
O=C(C1CCC(Cn2c(=S)[nH]c3ccccc3c2=O)CC1)N1CCN(c2ccccc2)CC1 (configuration not stated),.,-10.6%,3.55µM*,-4.6%,-79.8%
CC(C1CC2CCC1C2)n1c(-c2cccs2)n[nH]c1=S (configuration not stated),9.2%,12.7%,5.01µM*,-0.5%,-31.5%
CCN1C(=O)C(Cc2nc3ccccc3c(=O)n2-c2ccccc2)c2cc(Br)ccc21 (configuration not stated),.,.,-24.5%,-3.2%,.
Cc1cc(NC2CCCCC2)nc(-n2nc(C)cc2C)n1,14.6µM*,.,.,.,.
O=C(CCc1cn(Cc2ccccc2Cl)c2ccccc12)NC1CCCCC1,.,.,10µM*,-18.8%,.
Cc1cc(N/N=C/c2ccc3c(c2)OCO3)nc2ccccc12,-2.1%,7.7%,?,-22.4%,12.6µM*
CCc1nn(CC(=O)N2CCCCC2)c(=O)c2cc3sc(C)cc3n12,.,.,1.7%,2.2%,.
COc1ccc(-c2coc3cc(OC)ccc3c2=O)cc1,.,6.0%,30.1%,8.4%,2.82µM*
Nc1nonc1-c1noc(N2CCCCC2)n1,6.8%,-8.9%,1.0%,-8.6%,10µM*
Cc1ccc(CNC(=O)C(=O)NCC2OCCN2C(=O)c2ccc(Cl)cc2)cc1 (configuration not stated),-3.7%,-6.1%,?,-1.6%,-16.3%
Nc1c(-c2cccs2)nc2ccccn12,.,-5.3%,15.5%,8.3%,45.9%
CC(O)(c1ccccc1)c1nc(-c2cccc(C(=O)O)c2)cs1 (configuration not stated),.,17.3%,24.6%,2.9%,10µM*
O=C1c2ccccc2NC(c2ccc(Br)o2)N1O (configuration not stated),6.4%,-3.8%,.,.,11.2µM*
CCN(CC(=O)Nc1ccc2c(c1)OCCO2)C(=O)c1ccc(Cl)cc1Cl,0.5%,9.9%,?,-0.8%,1.78µM*
CCCCCCCCCC[n+]1cccc(Br)c1,.,.,.,.,-62.7%
Cc1ccc(S(=O)(=O)N(C)C)cc1NC(=O)c1cncc(Br)c1,3.2%,-3.4%,?,-24.0%,-32.9%
Cc1cccc(/C=C2/Sc3ccc(C(=O)NCCN4CCCC4)cc3NC2=O)c1,20.6%,11.3%,?,?,-40.4%
CN(C)CCNC(=O)c1cccc2nc3cccc(F)c3nc12,.,-5.4%,6.31µM*,-2.7%,-97.5%
Cn1c(Cn2c(=O)sc3ccccc32)nnc1SCC(=O)Nc1ccccc1F,2.0%,7.4%,4.2%,0.8%,0.9%
CNC(=S)N1N=C(c2ccc(OC)cc2)CC1c1ccccc1Cl (configuration not stated),-6.2%,11.9%,10µM*,15.1%,-21.9%
CN1CCN(CCOCCOc2c(Cl)cc(Cl)cc2Cl)CC1,.,-3.0%,11.2µM*,25.1%,-31.2%
CCOCC(=O)Nc1c(C(=O)Nc2ccc3c(c2)OCCO3)oc2ccccc12,6.3%,8.8%,?,-16.9%,2µM*
CCC(=O)Nc1nnc(SCC(=O)Nc2ccc3c(c2)OCCO3)s1,3.9%,5.3%,-15.4%,-8.4%,-6.9%
COc1ccc(CN(CCC(C)C)S(=O)(=O)c2ccccc2Br)cc1,.,0.6%,11.2µM*,19.1%,-6.1%
Cn1c(/C=C/c2ccc(Cl)cc2)c([N+](=O)[O-])c(=O)n(C)c1=O,-8.9%,-4.9%,0.794µM*,?,-91.0%
